# According to ChEMBL document CHEMBL4513216, “Probing the Open Global Health Chemical Diversity Library for Multistage-Active Starting Points for Next-Generation Antimalarials” (ACS Infect Dis, 2020):
# In all, about 69,000 compounds went through this assay and about 8,600 (12%) showed an effect of 50% or more. Shown is part of a subset that was picked to be rich in strong results.
# Tested on: Plasmodium berghei
# Assay: Screen against P. berghei liver stage (PbLuc), transformed with Luciferase, at 10uM
# Type: functional, HepG2
# Conditions: tested at 10 uM
row,Compound,INHIBITION
1,CN1CCN(Cc2ccccc2Oc2cncc(C(N)=O)n2)CC1,4.82%
2,CN(C)c1cc(C(=O)Nc2ccccc2C(=O)NC(C)(C)C)ccn1,7.4%
3,CC[C@@H]1N(CC2CCOCC2)CCC[C@]12CCC(=O)N2,49.7%
4,COc1ccc(CC(C)(O)CNC(=O)Cc2ccc(F)cc2)cc1 (stereo not given),77.6%
5,Cc1ccc(CN(C)C(=O)CN2CC(n3cccn3)C2)o1,28.4%
6,CCC(CC)NC(=O)c1nc2n(n1)-c1ccccc1S(=O)(=O)N2,-9.07%
7,Cc1cc(NCc2cc(C)oc2C(F)(F)F)n2nc(C)cc2n1,79.2%
8,O=C(NC1CCCN(CCCc2ccccc2)C1)c1ccc(Cl)s1 (stereo not given),35.1%
9,Cc1cc(N2CCC(Cc3cccnc3)C2)ncn1 (stereo not given),-2.09%
10,COCCN1CC(C(=O)NCc2cccnc2-n2cccn2)CC1=O (stereo not given),-29.8%
11,Cn1c(CCN2CCN(c3ccc(O)cc3)CC2)nc2ccccc21,61.9%
12,CN1CCN(CCOc2ccc(NC(=O)c3ccc[nH]3)cc2)CC1,-23.5%
13,CCOC(=O)c1c(NC(=O)CN2CCN(C(C)=O)CC2)sc2c1CCC2,14.2%
14,Cc1cc2n(n1)CC(CNC1CCN(Cc3ccccc3C)CC1)CN2 (stereo not given),16.6%
15,CN(C)c1cc(C(=O)N2CCN(c3cc(C#N)ccn3)CC2)ccn1,-8.95%
16,O=C(c1ccco1)N1CCCC1C1CCN(Cc2ccccc2)CC1 (stereo not given),21.3%
17,Cc1ncsc1C(=O)N(Cc1cccs1)C1CC1,6.25%
18,CCOc1ccccc1C(=O)NCCC(O)c1ccoc1 (stereo not given),85.5%
19,CCO[C@@H]1CC[C@H]2[C@H]1OCCN2Cc1ccc(F)cc1,8.52%
20,CS(=O)(=O)NCCCN1CCCCC1c1cc2ccccc2[nH]1 (stereo not given),52%
21,O=C(Cc1ccccc1)NCc1ccc(-c2ccccc2C(=O)O)cn1,50.3%
22,Oc1ccc(CCC2CCCCN2Cc2noc(C3CC3)n2)cc1 (stereo not given),26.5%

row,Compound,INHIBITION
1,Cc1c(C2=NS(=O)(=O)N(C)C(C(=O)Nc3ccc(Br)cc3)=C2)cnn1C,49.9%
2,Cc1cc(CNC(=O)N2CCN(c3ccc(Cl)cn3)CC2)c(C)o1,54.3%
3,CCOCCCNC(=O)c1nn(CC)cc1Br,1.86%
4,COc1ccc(-c2ncccc2C(=O)N2C[C@@H]3CC[C@H]2C3)cn1,29.1%
5,CCSCCC(=O)Nc1ncn(Cc2ccccc2)n1,42%
6,Cc1cc(-c2ccccc2C(=O)O)nc(C2CCCN(C)C2)n1 (stereo not given),30.8%
7,CN(CCc1ccncc1)C(=O)c1sccc1OC(F)F,-2.97%
8,CNC(=O)[C@H]1C[C@@H]2CN(S(=O)(=O)c3ccccc3)C[C@@H]2N1C,30.1%
9,COCC(=O)N1CCC2(CC1)COCCN2CCN(C)C,0.547%
10,CCCN(CCC)CCNc1c(-c2ccccc2)c(=O)c1=O,49.5%
11,COCCN(CC1CC1)c1nc(CCN)nc2ccccc12,16.2%
12,COc1ccc(CN2CCC3(CCN(c4cccnc4)C3=O)C2)cc1 (stereo not given),8.67%
13,CCCS(=O)(=O)N1CCC(NC(=O)c2cc(CC)c(C)s2)CC1,2.91%
14,Cc1cc(C)c2c(N3CCCN(C(=O)C4CCC4)CC3)ncnc2n1,30.9%
15,Cn1cc(CN2CCCC(CCc3ccc(F)cc3)C2)cn1 (stereo not given),59.2%
16,Cc1ccc(S(=O)(=O)NC[C@H]2OC[C@@H](NCc3ccncc3)[C@@H]2O)cc1,53.2%
17,CCc1ccc(CN2CCC3(CC2)CC(N2CCN(C)CC2)CO3)cc1 (stereo not given),45.5%
18,c1ccc2c(Cc3nnc([C@H]4CCNC4)o3)c[nH]c2c1,65.6%
19,COCC1COCCC12CCN(S(=O)(=O)c1ccccc1C)CC2 (stereo not given),48.4%
20,COc1cccc(C(O)CN2CCN(C(=O)c3ccsc3)CC2)c1 (stereo not given),53.6%
21,N#CC1(NC(=O)CN2CCC(c3ccnn3CCO)CC2)CCCC1,37.9%
22,COCCN1CCCC2(CCN(c3nccnc3N(C)C)C2)C1=O (stereo not given),-52.2%

row,Compound,INHIBITION
1,Cc1ccc(CN2Cc3nnn(C)c3C(COCc3ccccn3)C2)s1 (stereo not given),-37.9%
2,NC(=O)CCn1cc(CNCc2csc(N)n2)c2ccccc21,60.9%
3,Cc1nc(CNCC2CN(C3CC3)CCO2)cs1 (stereo not given),27.4%
4,COc1c(CNC2CCc3c(Cl)cccc32)c(C)nn1C (stereo not given),36.3%
5,CCn1cnnc1CNC(=O)Cc1ccc2c(c1)OCCO2,1.78%
6,COc1cc(Br)c(CNC(C)c2nnc3n2CCC3)cc1OC (stereo not given),47.1%
7,CCn1cnnc1CNC(=O)N1CCC(CN2CCOCC2)CC1,-11.4%
8,Cc1cn2nc(N3CCCN(Cc4noc(C)n4)CC3)sc2n1,-9.14%
9,c1cncc(-c2noc(CN3CCc4cncnc4C3)n2)c1,22.683%
10,Cc1ccc(NC2CCN(C(=O)Cc3c(C)nn(C)c3C)CC2)nn1,-3.547%
11,CCN1CCN(C2CCN(C(C(N)=O)c3ccc(F)cc3)CC2)C1=O (stereo not given),16.6%
12,CCC(C)NC(=O)c1cc(S(N)(=O)=O)c(Br)s1 (stereo not given),14%
13,CCC[C@@H]1CN(c2ncnc3sccc23)C[C@H]1NS(C)(=O)=O,27.2%
14,Cc1cc(C(=O)NS(C)(=O)=O)ccc1I,52%
15,Cn1cnc(S(=O)(=O)N2CCCc3c(F)cc(F)cc32)c1Cl,30.3%
16,Cc1nn(C)c(N(C)C)c1CNC(C)COc1ccc(F)cc1F (stereo not given),-41.6%
17,CCOCC(=O)N(C)Cc1nc(C(F)(F)F)cs1,9.52%
18,O=C(CC(F)(F)F)N1CCc2onc(Cn3cccn3)c2C1,32.4%
19,CC(C)c1cc(NC2CCCN(C(=O)c3cccs3)C2)ncn1 (stereo not given),80%
20,Cc1c(C(=O)NCC2CCCO2)nnn1-c1cccc2c1CCN(C)C2 (stereo not given),29.2%
21,CCn1nnc2c1C(COC)CN(Cc1cccs1)C2 (stereo not given),-0.113%
22,Cc1ccc(C2CCCCCN2C(=O)Nc2cn[nH]c2)o1 (stereo not given),-22.05%

row,Compound,INHIBITION
1,c1ccc(CN2CCC(NCCc3ccc4c(c3)CCO4)CC2)nc1,25.7%
2,CSCCC(=O)N1CCC(CCC(=O)NCC2CCCO2)CC1 (stereo not given),8.51%
3,CC(=O)c1ccc(OCC(=O)NS(=O)(=O)c2cccnc2)cc1,35.9%
4,O=C(Nc1cccnc1-n1cc(Cl)cn1)C1CCCCC1,52.6%
5,COCc1ccccc1NC(=O)[C@@H]1CCCN1C(=O)c1ccco1,39.2%
6,Cc1cc(=O)[nH]c(=O)n1COCCOCc1ccccc1,8.41%
7,CCN(CC)C1CCN(C(=O)c2cc(-n3cccn3)ccc2Cl)CC1,14.6%
8,O=C(Cc1cccc(F)c1)NCCCNC(=O)c1cccc(O)c1,-29.7%
9,Cc1ccc(F)c(S(=O)(=O)NCc2[nH]ncc2Br)c1,52.9%
10,Fc1cccc(F)c1Cn1c(C2CCNCC2)cc2cccnc21,54.9%
11,Cc1cc(C(=O)N(C)C)c2c(Br)cccc2n1,40.7%
12,CCOCc1ccccc1NC(=O)NCC(C)(O)c1cc(C)oc1C (stereo not given),85.5%
13,Cc1cnn(C2CCCN(C(=O)c3ccc(N4CCCC4)nc3)C2)c1 (stereo not given),19.6%
14,Cc1noc(C)c1CN1CCCCC1CCc1ccc(O)cc1 (stereo not given),12.6%
15,CC(C)N(C)Cc1nnc2n1CCN(Cc1ccncc1)CC2,1.28%
16,COCC(=O)N1CCCCC1c1nc(C)c2c(n1)N(C1CC1)C(=O)CC2 (stereo not given),36.9%
17,CC1c2ncc(Cn3cccn3)n2CCN1Cc1cccnc1 (stereo not given),-9.26%
18,CC(=O)c1cccc(NC(=O)Cn2cc(-c3ccccc3)ncc2=O)c1,17%
19,CCSc1ncc(CN2CCN(c3nc(C)cnc3C)CC2)cn1,-50.8%
20,CCOc1ccc(C(=O)N(Cc2cnn(C)c2)C(C)C)cc1OCC,27.8%
21,CCc1ccc(CN(C/C=C/c2ccccc2)CCOC)nc1,52.9%
22,O=C(NCCC1CCN(CC(F)(F)F)CC1)C1CCOC1 (stereo not given),26.1%

row,Compound,INHIBITION
1,COCCCNC(=O)c1ccccc1-n1cc(CN(C)C)cn1,20.8%
2,CCN(Cc1cccc2c1OCO2)C(=O)NC1CC1,36.4%
3,CC(NCc1ccc(F)cc1)c1ccc(S(C)(=O)=O)cc1 (stereo not given),25.5%
4,CC(C)NC(=O)CNC(=O)N1CCc2c([nH]c3ccc(Cl)cc23)C1,-22.9%
5,N#Cc1ccc(CN2CCCC3(Cc4ccccc4CNC3=O)C2)cc1 (stereo not given),43.3%
6,COC(=O)NCC(=O)N1CCC(c2cc3ccccc3[nH]2)CC1,62.9%
7,Cc1noc(-c2ccc(N3CCCC(C(=O)N4CCSCC4)C3)nc2)n1 (stereo not given),28.8%
8,COc1ccc(-c2nc(CN3CCN(CCO)CC3)co2)cc1,59.7%
9,CC(=O)N1CCCC(C(=O)NCCOc2cc(C)cc(C)c2)C1 (stereo not given),-33.7%
10,CC(C)c1nc(C2CCCN(C(=O)CCc3cscn3)C2)no1 (stereo not given),-43.5%
11,c1cc(CN2CCCCC2c2ccc(Nc3cnccn3)nc2)ccn1 (stereo not given),43.1%
12,COc1ccc2cc(NC(=O)CCNc3ncccn3)cnc2c1,41.5%
13,CN(C)C(=O)CC1CC2(CCN(Cc3cccs3)CC2)c2ccccc21 (stereo not given),45.2%
14,CC(=O)N1CCCN(C(C)c2ccc(Br)cc2)CC1 (stereo not given),-19.2%
15,COc1cc2nc3n(c(=O)c2cc1OC)CCN(C(=O)C(C)(C)C)CC3,32.3%
16,CN(Cc1ccc(F)cc1)C(=O)NCc1nnc2n1CCC2,-21.8%
17,COC(=O)c1cc(C)nc(N2CCN(Cc3ccn(C(C)C)c3)CC2)n1,24.2%
18,c1coc(CNc2ncc3c(n2)C2(CCNC2)COC3)c1 (stereo not given),29.8%
19,O=C(NCCc1ccccn1)C1CC(=O)N(CC(F)(F)F)C1 (stereo not given),2.3%
20,Cc1nc(CN2CCN(C(=O)c3ccnc(N(C)C)c3)CC2)cs1,43.2%
21,O=C(NCCc1cccc(Cl)c1)C1CCOCC1,27.7%
22,O=C(COC[C@H]1CC[C@H]2[C@H](CCN2c2ncccn2)O1)N1CCCC1,1.81%
